# Screening results deposited in PubChem BioAssay by several laboratories.
# Most compounds without a hit are left out; they make up all but 4.2% or so of the library.
# Wnt bcat act – activators of Wnt/beta-catenin signaling. hit rate 1.2% among 300,000. Wnt/beta-catenin reporter cell assay, activator, plate reader. activation, % at 9.35 µM. AID 743398; in the data active = activation above about 30%, passing the limit was not always enough; inconclusive = no clear call, values can overlap the other calls;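 note: 0% = neutral control wells and 100% = positive control wells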
# AHR act – activates the human aryl hydrocarbon receptor; P35869; AHR-responsive luciferase reporter cells, luminescence; activation, % at 5 µM; hit rate 2.5% among 320,000; AID 2796; in the data active = activation above about 47%;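 note: 0% = vehicle wells and 100% = reference agonist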
# Target sequence (P35869 whole entry, looked up): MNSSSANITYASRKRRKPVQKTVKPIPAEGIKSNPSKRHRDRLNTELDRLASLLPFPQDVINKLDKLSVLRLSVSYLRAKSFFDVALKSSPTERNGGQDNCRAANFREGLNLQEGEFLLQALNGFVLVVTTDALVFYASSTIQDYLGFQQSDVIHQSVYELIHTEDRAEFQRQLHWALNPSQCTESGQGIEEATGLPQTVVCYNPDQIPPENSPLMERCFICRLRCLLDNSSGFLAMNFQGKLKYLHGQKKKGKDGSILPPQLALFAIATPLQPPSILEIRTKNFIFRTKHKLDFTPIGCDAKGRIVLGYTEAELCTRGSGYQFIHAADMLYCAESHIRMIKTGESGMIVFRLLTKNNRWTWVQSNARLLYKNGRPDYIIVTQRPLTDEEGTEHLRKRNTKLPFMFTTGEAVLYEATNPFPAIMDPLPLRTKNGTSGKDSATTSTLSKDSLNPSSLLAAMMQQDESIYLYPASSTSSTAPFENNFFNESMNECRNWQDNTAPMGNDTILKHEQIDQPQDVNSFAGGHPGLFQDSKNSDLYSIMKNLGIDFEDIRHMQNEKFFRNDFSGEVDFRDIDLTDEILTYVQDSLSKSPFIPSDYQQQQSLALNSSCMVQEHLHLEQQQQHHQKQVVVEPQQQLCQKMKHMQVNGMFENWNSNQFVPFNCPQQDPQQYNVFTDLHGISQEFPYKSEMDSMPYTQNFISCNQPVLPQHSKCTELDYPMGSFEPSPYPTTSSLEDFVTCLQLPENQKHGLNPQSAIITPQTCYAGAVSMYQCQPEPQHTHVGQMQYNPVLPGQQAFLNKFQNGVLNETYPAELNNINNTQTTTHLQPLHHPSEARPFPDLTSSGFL
# GAA850 FXN act – frataxin GAA850 promoter activation; HEK293 lucGAA850 FXN promoter luciferase reporter, 24 h; percent of 10 µM SAHA response; activation, % at 6 µM; hit rate 0.56% among 360,000;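 active = activation above the average of all compounds screened plus 3 SD, cutoff fixed separately per campaign, cut at about 7.5% in these data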;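 note: 0% = DMSO wells and 100% = 10 µM SAHA wells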
# MITF TRPM1 HTS – increases MITF-driven TRPM1 promoter luciferase signal; SK-MEL-5 TRPM1-promoter luciferase, 24 h; % of positive control, neutral wells = 0; activation, % at 12.5 µM; hit rate 0.75% among 300,000; AID 588334;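 active = mean activation of at least 80% with every replicate also reaching 80%; inconclusive = mean reaches 80% but some replicate falls short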;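 note: 0% = neutral control wells and 100% = parthenolide positive control wells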
# esBAF inh – inhibitors of esBAF chromatin remodeling in mouse ES cells | Bmi1-luciferase knock-in reporter, 24 h; 100% = twice the neutral-well signal | reporter increase, % at 12.5 µM | hit rate 2% among 350,000; in the data active = activation above about 40%; inconclusive = no clear call, values can overlap the other calls;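 note: 0% = median of the plate's neutral control wells and 100% = double that signal; a rise in the Bmi1 reporter signal indicates esBAF inhibition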
# The depositor's hits bear a star; u = inconclusive; x = no result given.
SMILES,Wnt bcat act,AHR act,GAA850 FXN act,MITF TRPM1 HTS,esBAF inh
S=C(Nc1ccc2nsnc2c1)N1CCCCCC1,9.1,0.8,5.2,93.8*,x
O=C(C[C@@H]1CC[C@@H](NC(=O)Cc2cccnc2)[C@@H](CO)O1)NCc1ccc2c(c1)OCO2,x,x,x,x,-11.3
CNC[C@@H]1Oc2ncc(-c3ccc(C)cc3)cc2C(=O)N([C@@H](C)CO)C[C@@H]1C,x,x,x,x,-3.1
N#CCc1nc(CSc2nc3ccccc3s2)cs1,x,4.9,4.8,46.1,61.9*
O=C(Nc1nccs1)c1cc(-c2ccncc2)nc2ccccc12,-2.6,55.6*,0.8,-25.4,x
CCN1C(=C2C(=O)c3ccccc3C2=O)C=Cc2ccccc21,x,6.9,6.9,x,44.3*
COc1cc(SC)ccc1C(=O)Nc1ccccc1,33.9*,11.8,4.5,x,u
O=C(C[C@H]1CC[C@@H]2[C@H](COC[C@H](O)CN2Cc2ccccc2)O1)NCc1ccccc1Cl,x,x,x,x,-3.5
C[C@@H]1CN([C@@H](C)CO)C(=O)c2cc(NS(=O)(=O)c3ccccc3)ccc2O[C@H]1CN(C)S(=O)(=O)c1cccs1,x,x,x,x,0.7
Cc1ccnc(NC(=O)c2ccc(S(=O)(=O)N3CCCCCC3)cc2)c1,33.7*,1.1,3.6,83.5*,x
COC(=O)[C@H](CCSC)NC(=O)c1cccnc1SC,36.0*,-0.5,1.0,x,x
Cc1oc(-c2ccc(-c3ccccc3)cc2)nc1CN(CCO)C(C)C,11.6,-2.4,5.2,36.0,59.8*
CN(CCc1ccccc1)C(=O)c1cc(COc2ccc(F)cc2Cl)on1,10.5,2.0,2.8,60.4,42.8*
CSc1nsc(SCC(=O)Nc2ccc(C(C)=O)cc2)n1,x,25.9,3.6,37.1,47.7*
CCOc1ccc2oc(C(=O)Nc3ccc(C)cn3)c(C)c2c1,20.9,x,2.4,x,85.0*
CCCN(C)C[C@H]1OCCCC[C@@H](C)Oc2ccc(NC(=O)CCCN(C)C)cc2C(=O)N([C@@H](C)CO)C[C@H]1C,x,x,x,x,-6.3
O=C(Nc1nccs1)c1ccc(-c2ccc(Cl)cc2Cl)o1,-0.5,4.0,1.3,8.4,x
Cc1ccc(S(=O)(=O)N(C)C[C@H]2Oc3ccc(NC(=O)Cc4ccccc4)cc3C(=O)N([C@H](C)CO)C[C@H]2C)cc1,x,x,x,x,4.7
N#C/C(=N/Nc1ccc(OC(F)(F)F)cc1)C(N)=S,-5.7,54.1*,-8.8,-2.4,x
Cc1ccc2nc(/C(C#N)=C\c3ccc(Oc4ccc(C(F)(F)F)cc4[N+](=O)[O-])cc3)[nH]c2c1,-2.3,20.8,-0.5,-8.9,x
CC=Cc1ccc2n(c1=O)C[C@@H]1[C@@H](CO)[C@H](C(=O)N(C)C)[C@H]2N1CC1CC1 (mixture of isomers),x,x,x,x,-0.6
COc1ccc(S(=O)(=O)Nc2ccc3c(c2)C(=O)N([C@@H](C)CO)C[C@@H](C)[C@@H](CN(C)S(C)(=O)=O)OCCCC[C@@H](C)O3)cc1,x,x,x,x,0.4
Cc1nnc(NC(=O)COc2ccccc2)s1,-1.1,2.3,3.0,10.4,3.2
CCC(=O)N(Cc1ccco1)Cc1cc2cccc(C)c2n2nnnc12,46.2*,5.0,0.0,-1.5,x
COc1ccc(OCc2cc(C(=O)N3CCCCCCC3)no2)c(Cl)c1,14.3,3.4,2.6,27.9,x
SMILES,Wnt bcat act,AHR act,GAA850 FXN act,MITF TRPM1 HTS,esBAF inh
CC(=O)Nc1ccc2c(c1)OCO2,-7.9,1.2,1.8,3.9,x
O=C(NCC[C@@H]1CC[C@@H](NC(=O)C2CCCCC2)[C@H](CO)O1)c1cc(Cl)cc(Cl)c1,x,x,x,x,3.7
O=C(Nc1ccccc1Cl)Oc1ccc(Cl)cc1Cl,-1.2,50.4*,-0.5,15.1,5.0
C[C@@H]1CCCCO[C@H](CN(C)S(=O)(=O)c2ccc(Cl)cc2)[C@H](C)CN([C@@H](C)CO)C(=O)c2cc(NC(=O)CCCN(C)C)ccc2O1,x,x,x,x,-0.1
CC1CCc2sc(NC(=S)NC(=O)c3ccccc3)c(C#N)c2C1 (configuration not stated),6.7,29.6,3.9,52.3,58.1*
COc1ccc(Cc2nc3ccc(C(=O)NCCSC)cc3o2)cc1,5.5,14.5,6.1,x,27.6
COc1ccc(NC(=O)Nc2ccc3c(c2)[C@@H]2C[C@@H](CC(=O)N4CCN(C)CC4)O[C@H](CO)[C@@H]2O3)cc1,x,x,x,x,-2.9
CCCN(CCC)S(=O)(=O)c1cccc(C(=O)Nc2ccc3c(c2)OCO3)c1,x,22.4,-1.5,5.8,-4.9
C[C@H]1CCCCO[C@@H](CN(C)Cc2ccc3c(c2)OCO3)[C@@H](C)CN([C@@H](C)CO)C(=O)c2cc(NC(=O)C3CCCCC3)ccc2O1,x,x,x,x,2.3
COc1cc(/C=N\Nc2nc3ccccc3[nH]2)cc(OC)c1OC,-7.0,49.5*,-5.2,-2.4,-10.4
CC(C)(C)c1ccc(OCc2ccc(C(=O)NN)o2)cc1,-1.1,26.4,4.6,58.2,x
CN(C)Cc1cn(CC[C@H]2CC[C@@H](NC(=O)Nc3ccccc3F)[C@@H](CO)O2)nn1,x,x,x,x,-1.7
Cc1noc(C)c1NC(=O)Nc1ccc2c(c1)C(=O)N([C@@H](C)CO)C[C@H](C)[C@@H](CN(C)Cc1ccccc1)OCCCC[C@H](C)O2,x,x,x,x,0.6
COc1ccc(S(=O)(=O)N(C)C)cc1NC(=O)c1ccc2c(c1)OCCO2,-6.0,0.3,-0.7,5.0,7.6
O=C(Nc1cccc(F)c1)N1CCC(c2ccccc2)CC1,7.1,3.5,3.5,66.2,39.6
COc1ccccc1C(=O)Nc1ccc(NC(=O)C2CCCCC2)nc1,1.1,4.9,-0.5,25.0,12.2
CCOc1ccc(NC(=S)Nc2cccc3cnccc23)cc1,6.3,59.6*,-3.7,-22.8,x
CSc1nc(/C=C2\C=Nc3ccccc32)c(O)n1C,5.5,50.6*,4.1,-3.4,x
CCN(CC)CCN1C(=O)C(=O)/C(=C(/O)c2cnn(-c3ccccc3)c2C)C1c1ccc(C)o1 (configuration not stated),x,-6.7,0.7,x,u
O=C(Nc1cccnc1)Nc1ccc(Cl)cc1Cl,3.8,47.6*,3.5,30.3,x
O=C(Cn1c(O)c(/C=C2\C=Nc3ccccc32)sc1=O)Nc1ccc2c(c1)OCO2,-4.0,6.5,1.2,-4.9,6.0
Cc1[nH]c2ccccc2c1C(=O)CSc1ccc(F)cc1,9.1,37.0,-2.9,40.6,x
COc1ccc(/C=C/c2ccncc2)c2ccccc12,x,5.9,-1.5,-6.2,-5.2
O=C(Nc1nc(=O)c2ccccc2s1)c1ccccc1,39.1*,6.7,2.8,23.2,x
CCc1noc(C)c1C(=O)NCCc1ccccc1,34.1*,6.7,5.2,46.0,x
Nc1c(C(=O)Nc2ccccc2Cl)nnn1-c1ccc2c(c1)OCCO2,18.4,-5.3,2.2,132.3*,32.4
COc1cc(/C=N/N(C)C)cc(Br)c1O,4.2,1.7,0.4,-6.2,-3.7
